This passage reports potency estimated from few doses results from PMC11062922 (Nature Chemical Biology, 2023).

Each structure is given as a SMILES string. Where two headings read alike, the source gives them in different places.

What all share (parameters): species or system human, MV4-11 + K-562 + COLO205 + SK-N-BE2 + OVCAR-8
One assay relates to ADRBK1. The conditions noted are these: read-out: apparent Kd, n = 1.
Another assay has as its system AKT1. The conditions noted are these: read-out: apparent Kd, n = 1.
Another assay concerns AKT2. Particulars: read-out: apparent Kd, n = 1.
A further assay has as its system CSNK1A1. Particulars: read-out: apparent Kd; compound concentrations:100 nM and 1000 nM (sheet 'Samples'); n = 1.
The next assay deals with MAP2K2. Particulars: read-out: apparent Kd, n = 1.
The subject of a further assay is MAP3K4. Particulars: read-out: apparent Kd; compound concentrations:100 nM and 1000 nM (sheet 'Samples'); n = 1.
The test system of the next assay is MAPK14. Particulars: read-out: apparent Kd; compound concentrations: 100 nM and 1000 nM (sheet 'Samples'), CATDS: 0.122142095126863; n = 1.
For another assay, the system named is NCL. The conditions noted are these: read-out: apparent Kd; compound concentrations:100 nM and 1000 nM (sheet 'Samples'); n = 1.
In a further assay the test system is OPA1. The conditions noted are these: read-out: apparent Kd; compound concentrations:100 nM and 1000 nM (sheet 'Samples'); n = 1.
In another assay the test system is PIM2. Particulars: read-out: apparent Kd; compound concentrations:100 nM and 1000 nM (sheet 'Samples'); n = 1.
The subject of the next assay is PIP4K2C. The conditions noted are these: read-out: apparent Kd; compound concentrations:100 nM and 1000 nM (sheet 'Samples'); n = 1.
Another assay deals with PRKAG2. The conditions noted are these: read-out: apparent Kd; compound concentrations:100 nM and 1000 nM (sheet 'Samples'); n = 1.
The subject of the next assay is PYGL. The conditions noted are these: read-out: apparent Kd; compound concentrations:100 nM and 1000 nM (sheet 'Samples'); n = 1.
The test system of a further assay is STK16. The conditions noted are these: read-out: apparent Kd; compound concentrations:100 nM and 1000 nM (sheet 'Samples'); n = 1.
For another assay, the system named is STK26. Particulars: read-out: apparent Kd; compound concentrations:100 nM and 1000 nM (sheet 'Samples'); n = 1.
The test system of a further assay is CDK6. The conditions noted are these: read-out: apparent Kd, n = 1.
A further assay has as its system ERBB3. The conditions noted are these: read-out: apparent Kd; compound concentrations:100 nM and 1000 nM (sheet 'Samples'); n = 1.
For a further assay, the system named is RIOK2. Particulars: read-out: apparent Kd, n = 1.
The subject of the next assay is AKT3. The conditions noted are these: read-out: apparent Kd; compound concentrations: 100 nM and 1000 nM (sheet 'Samples'), CATDS: 9.8238280231453798E-2; n = 1.
The subject of another assay is MAP2K1. The conditions noted are these: read-out: apparent Kd, compound concentrations: 100 nM and 1000 nM (sheet 'Samples'), n = 1.
Another assay has as its system MAP4K3. The conditions noted are these: read-out: apparent Kd; compound concentrations: 100 nM and 1000 nM (sheet 'Samples'), CATDS: 0.10467989294056; n = 1.
The test system of another assay is NQO1. Particulars: read-out: apparent Kd, compound concentrations: 100 nM and 1000 nM (sheet 'Samples'), n = 1.
The next assay has as its system TP53RK. The conditions noted are these: read-out: apparent Kd; compound concentrations: 100 nM and 1000 nM (sheet 'Samples'), CATDS: 8.4192999566122695E-2; n = 1.
The subject of the next assay is NNT. The conditions noted are these: read-out: apparent Kd; compound concentrations: 100 nM and 1000 nM (sheet 'Samples'), CATDS: 0.14240170913061401; n = 1.
The test system of another assay is ADCK5. The conditions noted are these: read-out: apparent Kd; compound concentrations:100 nM and 1000 nM (sheet 'Samples'); n = 1.
A further assay relates to CDK4. Particulars: read-out: apparent Kd; compound concentrations:100 nM and 1000 nM (sheet 'Samples'); n = 1.
A further assay relates to GSK3A. The conditions noted are these: read-out: apparent Kd; compound concentrations:100 nM and 1000 nM (sheet 'Samples'); n = 1.
The test system of the next assay is CDK10. Particulars: read-out: apparent Kd; compound concentrations: 100 nM and 1000 nM (sheet 'Samples'), CATDS: 0.80077145880212897; n = 1.
The test system of another assay is PRKAA2. Particulars: read-out: apparent Kd; compound concentrations: 100 nM and 1000 nM (sheet 'Samples'), CATDS: 0.26734267999924899; n = 1.
[1] abbreviates: compound concentrations:100 nM and 1000 nM (sheet 'Samples').

As to `Cc1ccc(NC(=O)CC2CC2)cc1-c1ccc(C(=O)NCC2CC2)cc1` [GW796920X], the potency estimated from few doses in the assay with ADRBK1 (setting [1]) is 1860 nM; in the assay on AKT1 (setting [1]), 1770 nM; with AKT2 (setting [1]) it was 1680 nM; in the assay on CSNK1A1, 2220 nM; with MAP2K2 (setting [1]) it was 2220 nM; in the assay on MAP3K4, 1800 nM. Further, the potency estimated from few doses is 629 nM with MAPK14; 2300 nM in the assay with NCL; 1700 nM in the assay on OPA1; 1740 nM with PIM2; 1650 nM with PIP4K2C; 1310 nM in the assay with PRKAG2. In addition, the potency estimated from few doses in the assay with PYGL is 2130 nM; in the assay with STK16, 2170 nM; in the assay on STK26, 1450 nM.
`CCc1cc(Nc2nccc(-c3c(-c4ccc(OC)c(C(=O)Nc5c(F)cccc5F)c4)nc4ccccn34)n2)c(OC)cc1N1CCC(N2CCN(S(C)(=O)=O)CC2)CC1` [GSK1904529]: the potency estimated from few doses with ADRBK1 (setting [1]) is 2030 nM; in the assay on CDK6 (setting [1]) it was 2370 nM; with ERBB3, 1360 nM; with RIOK2 (setting [1]), 2220 nM.
With `N#Cc1c(NC(=O)c2cccc3ccccc23)sc2c1CCCC2` [GW620972X], the potency estimated from few doses in the assay on ADRBK1 (compound concentrations: 100 nM and 1000 nM (sheet 'Samples'), CATDS: 9.9298321917506205E-2) is 1570 nM; with AKT1 (compound concentrations: 100 nM and 1000 nM (sheet 'Samples'), CATDS: 9.2646573747736397E-2) it was 1820 nM; with AKT2 (compound concentrations: 100 nM and 1000 nM (sheet 'Samples'), CATDS: 0.116273813691737), 1170 nM; in the assay with AKT3, 1610 nM; in the assay on MAP2K1 (CATDS: 9.2730141301733807E-2) it was 1820 nM; in the assay on MAP2K2 (compound concentrations: 100 nM and 1000 nM (sheet 'Samples'), CATDS: 9.7397505320664393E-2) it was 1640 nM. Moreover, the potency estimated from few doses is 1420 nM in the assay on MAP4K3; 1080 nM in the assay on NQO1 (CATDS: 0.121643058614981); 1440 nM in the assay on RIOK2 (compound concentrations: 100 nM and 1000 nM (sheet 'Samples'), CATDS: 0.103588865131405); 2270 nM with TP53RK.
As for `Cn1cc(C2=C(c3ccc4ccccc4c3)C(=O)NC2=O)c2ccccc21` [RO0317254-000], the potency estimated from few doses was 2340 nM with ADRBK1 (compound concentrations: 100 nM and 1000 nM (sheet 'Samples'), CATDS: 0.11613570195442); 2050 nM in the assay with AKT1 (compound concentrations: 100 nM and 1000 nM (sheet 'Samples'), CATDS: 0.12373221048930499); 2130 nM with AKT2 (compound concentrations: 100 nM and 1000 nM (sheet 'Samples'), CATDS: 0.121499008172246); 2160 nM with CDK6 (compound concentrations: 100 nM and 1000 nM (sheet 'Samples'), CATDS: 0.120580307710246); 1820 nM in the assay on MAP2K1 (CATDS: 0.131345384217323); 2130 nM with MAP2K2 (compound concentrations: 100 nM and 1000 nM (sheet 'Samples'), CATDS: 0.121431246351448). Also, the potency estimated from few doses is 1570 nM in the assay on NNT and 1960 nM with NQO1 (CATDS: 0.12637990091667001).
Consider `O=C(Nc1n[nH]c2nc(-c3nccs3)c(Br)cc12)C1CCCC1` [SB-742609], for which the potency estimated from few doses was 1310 nM with ADCK5, 1110 nM in the assay with CDK4 and 519 nM in the assay with GSK3A.
Turning to `CS(=O)(=O)Nc1ccc(-c2ccc3c(NC(=O)C4CC4)n[nH]c3c2)cc1` [SB-742865], the potency estimated from few doses is 1840 nM with ADRBK1 (compound concentrations: 100 nM and 1000 nM (sheet 'Samples'), CATDS: 0.24933386454831599); 107 nM in the assay on CDK10; 1440 nM with PRKAA2.
Consider `O=C(Nc1ccc2c(c1)OCO2)NC1CCN(c2ccnc(NCc3ccc(F)cc3)n2)CC1` [GSK1379859A], for which, in the assay on ADRBK1 (compound concentrations: 100 nM and 1000 nM (sheet 'Samples'), CATDS: 1), the potency estimated from few doses was 2160 nM.
